# Reference: PubChem BioAssay (NCATS)
# Inconclusive results are not listed. Entries that show only a call come without a potency. Values without a mark were called inactive. Active and inactive are the calls of the source. The call rests on the fitted dose curve; in most records, active means well fitted inhibition curve with a large enough effect; inconclusive means small, poorly fitted or top-dose-only effect; inactive means flat fitted curve, though single readings scatter.
# Biological target: Calcium and integrin-binding protein 1 (Homo sapiens) (UniProt Q99828)
# Sequence (Q99828 whole entry, looked up): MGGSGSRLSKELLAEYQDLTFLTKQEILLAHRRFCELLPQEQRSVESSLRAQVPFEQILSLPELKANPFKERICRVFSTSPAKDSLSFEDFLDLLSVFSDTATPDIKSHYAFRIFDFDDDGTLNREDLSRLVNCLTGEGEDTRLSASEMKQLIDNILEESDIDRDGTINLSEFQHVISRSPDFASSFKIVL
# Experiment: Primary qHTS for Identification of Calcium Integrin Binding Protein 1 (CIB1) Competitor (AID 1508620);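 further: GST tagged CIB1 binding a fluorescein labelled alphaIIb integrin peptide tracer; top concentration of the series differs between compounds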
# Conditions: CIB1-GST / FITC-alphaIIb peptide fluorescence polarization; series mostly up to 57.7 µM; activity change, negative = inhibition: at the top concentration
# Outline: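 CIB1-GST (1 uM final) and compound incubated 15 min at room temperature before adding FITC-alphaIIb peptide tracer (100 nM final). Competition for binding read by fluorescence polarization (ex 480, em 540) after another 15 min at room temperature.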
Compound,"activity change, negative = inhibition",Potency
CN1CC(=O)N2C(Cc3c([nH]c4ccccc34)[C@H]2c2ccc3c(c2)OCO3)C1=O (stereo partly drawn),4.14%,
Cn1c(=O)c(-c2c(Cl)cccc2Cl)cc2cnc(Nc3cccc(C(=O)O)c3)nc21,,inactive
c1cc(OCCN2CCCCC2)cc(-c2n[nH]c3ccc(-c4ncn[nH]4)cc23)c1,,inactive
NC(=O)c1ncn([C@@H]2O[C@H](CO)[C@@H](O)[C@@H]2O)n1,-1.86%,
CCC(=C(c1ccc(O)cc1)c1ccc(OCCNC)cc1)c1ccccc1,-8.27%,
COc1cccc(OC)c1-c1cc(C(=O)NC2(C(=O)O)C3CC4CC(C3)CC2C4)nn1-c1ccnc2cc(Cl)ccc12 (stereo not drawn),-8.75%,
Cc1ccc(NC(=O)c2ccc(CN3CCN(C)CC3)cc2)cc1Nc1nc(-c2cccnc2)cs1,,inactive
Cc1ccc2c(c1)c1c(n2CCc2ccc(C)nc2)CCN(C)C1,,inactive
